Assay [1] can be described thus: BET inhibitor-based combinations targeting novel dependencies in MECOM-rearranged (r) AML: SET-2 cell line (AID 2202231).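 For viability: plate controls were DMSO treated cells for no effect and wells without cells for full effect.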 Note: nearly all actives have a fitted effect of over 35% in size. The following applies: SET-2 AML cells viability, CellTiter-Glo luminescence, 48 h; viability: stronger effect = lower value, concentration not given here. The method in brief: (§1)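 Here, 11-point titrations of each agent were applied to 500 seeded cells and incubated 48 hr; CellTiter-Glo signal, scaled against DMSO and empty wells, was integrated as AUC, then Z-scored within the individual line.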

Assay [2] in a line: BET inhibitor-based combinations targeting novel dependencies in MECOM-rearranged (r) AML: OCI-AML3 cell line (AID 2202232).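 For viability (% of control): series mostly up to about 46 µM; plate controls were DMSO vehicle wells for no effect and wells without cells for full effect.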 Note: nearly all actives have a fitted effect of over 35% in size. The following applies: Potency: OCI-AML3 viability. In short, it runs like this:
as §1

Assay [3] is described as follows: BET inhibitor-based combinations targeting novel dependencies in MECOM-rearranged (r) AML: MV-4-11 cell line (AID 2202233).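 For viability, % of control: plate controls were DMSO for no effect and blank wells for full effect.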 Note: nearly all actives have a fitted effect of over 45% in size. In short, it runs like this: (§2)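 Normalized to DMSO and empty-well controls, the luminescence data from CellTiter-Glo after 48 hr drug exposure were fitted across 11 concentrations. Reported metrics are area under the dose-response curve and its Z-transformed form.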

Assay [4] can be described thus: BET inhibitor-based combinations targeting novel dependencies in MECOM-rearranged (r) AML: HNT-34 cell line (AID 2202234).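 For viability (% of control): plate controls were vehicle wells for no effect and cell-free wells for full effect.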 Note: nearly all actives have a fitted effect of over 35% in size. In short, it runs like this: as §2
Assay [5] is described as follows: BET inhibitor-based combinations targeting novel dependencies in MECOM-rearranged (r) AML: UCSD-AML1 cell line (AID 2202235).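 For viability (% of control): series mostly up to about 46 µM; plate controls were DMSO vehicle wells for no effect and blank wells for full effect.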 Note: nearly all actives have a fitted effect of over 40% in size. In short, it runs like this:
as §2

A short description of assay [6]: BET inhibitor-based combinations targeting novel dependencies in MECOM-rearranged (r) AML: AML-191 cell line (AID 2202236; note: nearly all actives have a fitted effect of over 35% in size;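 for viability (% of control): plate controls were vehicle wells for no effect and wells without cells for full effect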). The method in brief: as §1
Assay [7] can be described thus: BET inhibitor-based combinations targeting novel dependencies in MECOM-rearranged (r) AML: AML-194 cell line (AID 2202237; note: nearly all actives have a fitted effect of over 40% in size;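 for viability (% of control): plate controls were vehicle wells for no effect and wells without cells for full effect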). The method in brief:
as §1

Inconclusive results are not listed. A number with no mark means an inactive call. The source made the active and inactive calls. Calls come from the whole dose curve; as a rule, active = well fitted curve in the direction sought with a large enough effect; inconclusive = small, poorly fitted or top-dose-only effect, or another doubt; inactive = no such curve, though single readings can be large; an effect the other way counts as inactive or inconclusive.
Potency is the fitted concentration of half-maximal effect.

`CC(=O)OCC(=O)[C@@]12OC(C)(C)O[C@@H]1C[C@H]1[C@@H]3C[C@H](F)C4=CC(=O)C=C[C@]4(C)[C@@]3(F)[C@@H](O)C[C@@]12C`: the viability in assay [1] was 105%. The Potency entry in assay [2], in assay [3], in assay [4], in assay [5] and in assay [6] was “inactive” in each case.

For `Cc1ccc(C(=O)OCc2ccc([C@@H](CN)C(=O)Nc3ccc4cnccc4c3)cc2)c(C)c1`, the Potency in assay [1] was 14400 nM (active); in assay [2], 8110 nM (active); in assay [3] it was 3230 nM (active); in assay [4], 5120 nM (active); in assay [5], 14400 nM (active); in assay [6], 9100 nM (active). Also, the Potency in assay [7] is 8110 nM (active).

As to `CC(C)c1ccc(Cn2ccc3c4c(N)nc(NC5CC5)nc4ccc32)cc1`, the Potency in assay [1] is 468 nM (active); in assay [2] it was 1480 nM (active); in assay [3] it was 2090 nM (active); in assay [4] it was 1320 nM (active); in assay [5], 1320 nM (active); in assay [6] it was 1320 nM (active).

On to `CCCCC(=O)OCC(=O)[C@]1(O)Cc2c(O)c3c(c(O)c2[C@@H](O[C@H]2C[C@H](NC(=O)C(F)(F)F)[C@H](O)[C@H](C)O2)C1)C(=O)c1c(OC)cccc1C3=O`, for which the Potency in assay [1] was 4170 nM (active); in assay [2], 590 nM (active); in assay [3], 235 nM (active); in assay [4] it was 1860 nM (active); in assay [5] it was 833 nM (active); in assay [6], 1660 nM (active). In assay [7], the Potency is 2630 nM (active).

As for `Cc1ccc(C(=O)N(CCCN)[C@@H](c2oc3cc(Cl)ccc3c(=O)c2Cc2ccccc2)C(C)C)cc1`, the Potency was 166 nM (active) in assay [1]; 26.3 nM (active) in assay [2]; 37.2 nM (active) in assay [3]; 13.2 nM (active) in assay [4]; 14.8 nM (active) in assay [5]; 46.8 nM (active) in assay [6].

On to `CC(c1cc2ccccc2s1)N(O)C(N)=O` (centres undefined), for which the viability in assay [1] was 106%. Further, the Potency entry in assay [2], in assay [3], in assay [4], in assay [5], in assay [6] and in assay [7] was “inactive” in each case.

Take `Cc1cnc(NC(=O)c2cc(Oc3cnc(C(=O)N(C)C)nc3)c3cc(C)oc3c2)cn1`: in assay [1], the viability is 126%. Moreover, the Potency entry in assay [2], in assay [3], in assay [4], in assay [5] and in assay [6] was “inactive” in each case.

On to `COC(=O)/C=C/C(=O)OC`, for which the viability in assay [1] was 117%. The Potency result in assay [2], in assay [3], in assay [4], in assay [5] and in assay [6] was “inactive” in each case.

Regarding `N#CC(c1ccnc(NCCc2cccnc2)n1)c1nc2ccccc2s1` (centres undefined), the Potency in assay [1] was 18600 nM (active); in assay [2] it was 18600 nM (active); in assay [3], 6610 nM (active); in assay [4], 14800 nM (active); in assay [5], 18600 nM (active); in assay [6], 16600 nM (active). In addition, the Potency in assay [7] was 18600 nM (active).

Turning to `CC(C)(S)[C@@H](N)C(=O)O`, the viability in assay [1] is 116%. Moreover, the viability (% of control) is 118% [at 5.12 µM] in assay [2]; 108% [at 5.12 µM] in assay [4]; 112% [at 5.12 µM] in assay [5]; 111% [at 5.12 µM] in assay [6]; 114% [at 5.12 µM] in assay [7]. Moreover, the viability, % of control in assay [3] was 125% [at 5.12 µM].

Take `N=C1S/C(=C\c2ccc(-c3ccc4c(c3)C(=O)NC4=O)o2)C(=O)N1c1ccc(Br)cc1`: in assay [1], the viability was 117%. Also, the Potency entry in assay [2], in assay [3], in assay [4], in assay [5], in assay [6] and in assay [7] was “inactive” each time.

For the molecule `CN1C(C(=O)Nc2ccccn2)=C(O)c2sccc2S1(=O)=O`, the viability in assay [1] is 113%. Moreover, the Potency result in assay [2], in assay [3], in assay [4], in assay [5] and in assay [6] was “inactive” each time.

`COc1cc(C(=O)O)ccc1NC(=O)[C@@H]1N[C@@H](CC(C)(C)C)[C@](C#N)(c2ccc(Cl)cc2F)[C@H]1c1cccc(Cl)c1F`: the viability in assay [1] was 112%. The Potency was 2090 nM (active) in assay [2]; 132 nM (active) in assay [3]; 132 nM (active) in assay [4]; 468 nM (active) in assay [5]; 742 nM (active) in assay [6].

Take `Cn1cc(CNCC2CCN(c3ncc(C(=O)NO)cn3)CC2)c2ccccc21`: the Potency is 148 nM (active) in assay [1]; 118 nM (active) in assay [2]; 83.3 nM (active) in assay [3]; 118 nM (active) in assay [4]; 105 nM (active) in assay [5]; 148 nM (active) in assay [6].

As to `COC1=C(OC)C(=O)C(C/C=C(\C)CC/C=C(\C)CC/C=C(\C)CC/C=C(/C)CC/C=C(\C)CC/C=C(\C)CC/C=C(\C)CC/C=C(\C)CC/C=C(\C)CCC=C(C)C)=C(C)C1=O`, the viability in assay [1] is 117%. In addition, the Potency result in assay [2], in assay [3], in assay [4], in assay [5] and in assay [6] was “inactive” throughout.

In the case of `N#Cc1cccnc1N1CCN(C(=O)c2cccc(Cc3n[nH]c(=O)c4ccccc34)c2)CC1`, the Potency in assay [1] was 296 nM (active); in assay [2], 166 nM (active); in assay [3], 59 nM (active); in assay [4], 37.2 nM (active); in assay [5], 83.3 nM (active); in assay [6], 118 nM (active).

Turning to `C[C@H]1C[C@H]2[C@@H]3CCC4=CC(=O)C=C[C@]4(C)[C@H]3C(=O)C[C@]2(C)[C@@]1(O)C(=O)CO`, the viability in assay [1] is 116%. Also, the Potency entry in assay [2], in assay [3], in assay [4], in assay [5], in assay [6] and in assay [7] was “inactive” in each case.
